In the library only some 3.8% were active in any assay of this set; here they are far more common.
Wnt act: Wnt/beta-catenin pathway activators, primary screen, cell-based, plate reader, single point; Wnt/beta-catenin reporter cell assay, activator; activation, % at 9.35 µM; hit rate 1.2% among 300,000; AID 743398, 2014; in the data active means activation above about 30%, passing the limit was not always enough; inconclusive means no clear call, values can overlap the other calls
HSF1 inhib: HSF1 inhibitors in luciferase reporter cells, primary screen, cell-based, NIH3T3, luminescence; NIH3T3-HGL HSE-luciferase, MG132-induced, luminescence 8 h; active compounds read low; hit rate 0.77% among 300,000; activity change, negative = inhibition, % at 7.5 µM (by protocol); AID 2098, 2009;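 active means more than half of replicate wells show activity change below -50%, luminescence cut by over half; inconclusive means some wells, but at most half, below -50%; inactive means no replicate well below -50%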;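 further: luciferase reports HSF-1 transcriptional activity via heat shock element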
HSF-1 act: HSF-1 activators, primary screen, NIH3T3-HGL cells, MG132 stress, luminescence, single point; NIH3T3-HGL HSF-1 luciferase reporter, 8 h; 100% = twice DMSO control signal; activation, % at 9 µM; hit rate 1.7% among 300,000; AID 504408, 2011;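 active means mean replicate activation of at least 50% with a set share of replicates each reaching 50%; inconclusive means only one of those two conditions met; inactive means mean below 50% and too few replicates reaching it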
MITF TRPM1 HTS: activators of MITF-driven TRPM1 promoter reporter, primary screen, cell-based, SK-MEL-5, luciferase, single point. SK-MEL-5 TRPM1-promoter luciferase, 24 h; % of positive control, neutral wells = 0. hit rate 0.75% among 300,000. activation, % at 12.5 µM;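 active means mean activation of at least 80% with every replicate also reaching 80%; inconclusive means mean reaches 80% but some replicate falls short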
esBAF inh: Bmi1 luciferase reporter increase in mESCs, primary screen, esBAF inhibitor project, mouse ES cells, Bmi1 luciferase knock-in, single point; 24 h; 100% = twice the neutral-well signal; reporter increase, % at 12.5 µM; hit rate 2% among 350,000; AID 602393, 2012; in the data active means activation above about 40%; inconclusive means no clear call, values can overlap the other calls;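 further: a rise in the Bmi1 reporter signal indicates esBAF inhibition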
Each line names hits and unclear results; the compound was inactive in the other large screens.

CC(=O)c1c(C)[nH]c(C(=O)OCc2cccc(Cl)c2)c1C	esBAF inh 46
COc1ccc(S(=O)(=O)N(C)C[C@H]2Oc3c(NC(=O)NC(C)C)cccc3C(=O)N([C@@H](C)CO)C[C@@H]2C)cc1	none (no result: Wnt act, HSF1 inhib, HSF-1 act, MITF TRPM1 HTS)
C[C@@H]1CN([C@@H](C)CO)C(=O)c2cc(NC(=O)CCCN(C)C)ccc2O[C@H]1CN(C)C(=O)NC1CCCCC1	none (no result: Wnt act, HSF1 inhib, HSF-1 act, MITF TRPM1 HTS)
C[C@H]1CN([C@@H](C)CO)S(=O)(=O)c2ccc(C#CCN(C)C)cc2O[C@@H]1CN(C)C(=O)c1ccccc1F	none (no result: Wnt act, HSF1 inhib, HSF-1 act, MITF TRPM1 HTS)
C[C@@H]1CN([C@H](C)CO)C(=O)c2cc(NC(=O)C3CCCCC3)ccc2O[C@@H](C)CCCCO[C@@H]1CN(C)S(=O)(=O)c1cn(C)cn1	none (no result: Wnt act, HSF1 inhib, HSF-1 act, MITF TRPM1 HTS)
COC(=O)CSc1nc2ccc(C)cc2cc1C#N	Wnt act 67, HSF-1 act 80 (no result: esBAF inh)
CN1C(=O)C(CC(=O)Nc2ccc(Cl)cc2)N(Cc2ccco2)C1=S (configuration not stated)	HSF-1 act 53 (no result: esBAF inh)
Cc1cc(C)n2c(Nc3ccc4c(c3)OCCO4)c(-c3cc4ccccc4o3)nc2n1	none (no result: HSF1 inhib, HSF-1 act, MITF TRPM1 HTS, esBAF inh)
CC(C)CNS(=O)(=O)c1ccc(CCC(=O)N2CCOCC2)cc1	HSF1 inhib -73 (no result: Wnt act)
C[C@H]1CN([C@@H](C)CO)C(=O)c2cc(NS(=O)(=O)c3cccs3)ccc2O[C@H]1CN(C)C(=O)NC1CCCCC1	none (no result: Wnt act, HSF1 inhib, HSF-1 act, MITF TRPM1 HTS)
Cc1ccccc1-c1nnc(Cc2ccccc2)o1	none (no result: esBAF inh)
CC1(C)CC(=O)/C(=C\c2cccc([N+](=O)[O-])c2)C(C)(C)N1	HSF-1 act 76 (no result: esBAF inh)
Cc1noc(C)c1S(=O)(=O)Nc1ccc2c(c1)C(=O)N([C@@H](C)CO)C[C@@H](C)[C@H](CN(C)C)OCCCC[C@@H](C)O2	none (no result: Wnt act, HSF1 inhib, HSF-1 act, MITF TRPM1 HTS)
COc1c(Cl)cc(Cl)cc1/C=C/C(=O)c1ccc(NC(=O)c2cccs2)cc1	HSF-1 act 115 (no result: Wnt act)
CCc1ccc(C(=O)/C=C/c2cnn(C)c2C)s1	esBAF inh 55 (no result: MITF TRPM1 HTS)
CN(C)c1ccc(C#Cc2ccc3cc(CCCO)oc(=O)c3c2)cc1	Wnt act inconclusive, MITF TRPM1 HTS 93, esBAF inh 57 (no result: HSF1 inhib, HSF-1 act)
COc1ccc(S(=O)(=O)Nc2ccc3c(c2)C(=O)N([C@@H](C)CO)C[C@@H](C)[C@H](CN(C)C(=O)c2ccncc2)OCCCC[C@@H](C)O3)cc1	none (no result: Wnt act, HSF1 inhib, HSF-1 act, MITF TRPM1 HTS)
O=C(Nc1cccc(O)c1)c1cccc(C(=O)Nc2cccc(O)c2)c1	none (no result: MITF TRPM1 HTS)
CCCNC(=O)Nc1ccc2c(c1)OC[C@@H](C)N(CC1CCCC1)C[C@@H](C)[C@@H](OC)CN(C)C2=O	none (no result: Wnt act, HSF1 inhib, HSF-1 act, MITF TRPM1 HTS)
Cc1cc(Cn2nc(-c3ccccc3)cc2C(=O)NCc2cccs2)on1	none
COCC(=O)Nc1ccc2c(c1)C(=O)N(C)C[C@H](OC)[C@@H](C)CN(Cc1cccnc1)[C@@H](C)CO2	none (no result: Wnt act, HSF1 inhib, HSF-1 act, MITF TRPM1 HTS)
COc1cc2c(cc1OC)/C(=C/C(=O)c1ccccc1)NCC2	none
COc1ccc(-c2cc3nc[nH]c(=O)c3s2)cc1	Wnt act 33.6
COc1ccc(-c2noc(-c3cccc(Cl)c3)n2)cc1OC	MITF TRPM1 HTS inconclusive, esBAF inh 49
Cc1ccc(NC(=O)c2ccc(S(=O)(=O)NCc3ccco3)cc2)nc1	none (no result: esBAF inh)
CCCNC(=O)C[C@H]1CC[C@H]2[C@@H](COC[C@H](O)CN2C(=O)Nc2ccccc2OC)O1	none (no result: Wnt act, HSF1 inhib, HSF-1 act, MITF TRPM1 HTS)
CNc1nc(-c2ccc(Cl)cc2)cs1	MITF TRPM1 HTS inconclusive, esBAF inh 52 (no result: Wnt act)
Cc1ccc(N=Nc2c(C)[nH]n(-c3ccccc3)c2=O)cc1Br	none (no result: MITF TRPM1 HTS)
O=C(CCSCc1ccccc1F)NCCc1ccccc1	Wnt act 38.4
COc1cccc(NC(=O)c2nnn(CCc3ccccc3)c2N)c1	esBAF inh 78
O=C(O)COCc1nc2ccccc2s1	none
CC(C)=CC(=O)Nc1ccc(OCc2ccccc2)cc1	Wnt act 41, esBAF inh 50
CC1Cc2ccccc2N1CC(=O)NC(=O)NCc1ccccc1 (configuration not stated)	HSF1 inhib -75 (no result: esBAF inh)
CCN1C(=O)CC(N2CCN(c3ccc(C(=O)c4ccccc4)cc3)CC2)C1=O (configuration not stated)	HSF-1 act inconclusive, esBAF inh 55
COc1ccccc1NC(=O)C(=O)Nc1ccccn1	Wnt act 36, HSF-1 act 59
COc1ccc(C2NC(=S)NC3=C2CCCC3=C2SCCS2)cc1 (configuration not stated)	Wnt act inconclusive, HSF1 inhib -56
COC(=O)c1cc(S(=O)(=O)NCC(C)c2ccccc2)c[nH]1 (configuration not stated)	none (no result: HSF1 inhib, HSF-1 act, MITF TRPM1 HTS)
C[C@H]1CCCCO[C@@H](CN(C)Cc2ccc(C(=O)O)cc2)[C@@H](C)CN([C@@H](C)CO)C(=O)c2cc(NC(=O)c3ccncc3)ccc2O1	none (no result: Wnt act, HSF1 inhib, HSF-1 act, MITF TRPM1 HTS)
Clc1ccc(-n2cc(COCc3ccccc3)nn2)cc1	HSF-1 act 61 (no result: esBAF inh)
O=C(OCC(=O)N1CCOCC1)c1ccc2ccccc2c1O	Wnt act 42, esBAF inh inconclusive (no result: HSF1 inhib, HSF-1 act)
O=C(O)CSc1ncccn1	none
Cc1ccccc1C(=O)Nc1nnc(CC(=O)N/N=C/c2ccco2)s1	HSF1 inhib -80 (no result: esBAF inh)
C[C@H]1CN([C@@H](C)CO)C(=O)Cc2cc(NC(=O)C3CC3)ccc2O[C@@H]1CN(C)CC1CCCCC1	none (no result: Wnt act, HSF1 inhib, HSF-1 act, MITF TRPM1 HTS)
O=C(NCc1ccccc1)c1csc(-c2cccnc2)n1	none (no result: esBAF inh)
Cc1ccc(NC(=O)c2cc(-c3cccs3)on2)cc1	Wnt act 56 (no result: MITF TRPM1 HTS)
CCOC(=O)c1ccc(Nc2ncnc3nc[nH]c23)cc1	Wnt act 56, HSF1 inhib -75, MITF TRPM1 HTS 121
C[C@H](CO)N1C[C@H](C)[C@@H](CN(C)S(=O)(=O)c2cn(C)cn2)Oc2ccc(NS(=O)(=O)c3ccc(Cl)cc3)cc2C1=O	none (no result: Wnt act, HSF1 inhib, HSF-1 act, MITF TRPM1 HTS)
Cc1nc(CSc2ccc(Cl)cc2)cs1	HSF-1 act 51
Cc1ccsc1C(=O)OCC(=O)NC1CCCCC1	esBAF inh 63 (no result: HSF1 inhib, HSF-1 act, MITF TRPM1 HTS)
C/C=C/c1cnc2c(c1)C(=O)N([C@@H](C)CO)C[C@H](C)[C@@H](CN(C)C(=O)NCCC)O2	none (no result: Wnt act, HSF1 inhib, HSF-1 act, MITF TRPM1 HTS)
CCn1c(/C=C/c2c[nH]c3ccccc23)nc2ccccc2c1=O	HSF-1 act 81, MITF TRPM1 HTS 114 (no result: esBAF inh)
C[C@H](CO)N1C[C@H](C)[C@@H](CN(C)C(=O)C2CCOCC2)Oc2cc(C#Cc3ccncc3)ccc2S1(=O)=O	none (no result: Wnt act, HSF1 inhib, HSF-1 act, MITF TRPM1 HTS)
O=C(Nc1cccnc1)c1cc(-c2ccc(Cl)cc2Cl)on1	Wnt act 43.2
COc1ccc(C(=O)N/N=C/C(Br)=C/c2ccccc2)cc1	HSF-1 act 148
C/C=C/c1ccc2c(c1)O[C@H](CN(C)C(=O)Nc1ccc(C(F)(F)F)cc1)[C@H](C)CN([C@H](C)CO)S2(=O)=O	none (no result: Wnt act, HSF1 inhib, HSF-1 act, MITF TRPM1 HTS)
COc1ccccc1C(=O)Nc1nnc(-c2ccccc2)s1	HSF-1 act inconclusive, esBAF inh 47 (no result: MITF TRPM1 HTS)
CC(C)NC(=O)N(C)C[C@@H]1OCCCC[C@@H](C)Oc2ccc(NS(=O)(=O)c3ccc(Cl)cc3)cc2C(=O)N([C@@H](C)CO)C[C@@H]1C	none (no result: Wnt act, HSF1 inhib, HSF-1 act, MITF TRPM1 HTS)
COc1ccc(C2=Nc3ccccc3OC2)cc1	esBAF inh 64
CCOC(=O)c1ccccc1NC(=O)c1ccc2c(SCC(=O)O)c3c(nc2c1)CCCC3	HSF1 inhib -77
O=C(Nc1ccccc1)Nc1ccc(Br)c(Cl)c1	esBAF inh 75
COc1ccc(C=O)cc1Cn1ccnc1C	HSF1 inhib -77 (no result: esBAF inh)
Nc1nnc(SCC(=O)c2ccc3ccccc3c2)s1	esBAF inh 52 (no result: Wnt act, MITF TRPM1 HTS)

Screens from PubChem BioAssay.
